Records with an inconclusive call do not appear. Active and inactive are the calls of the source. Calls come from the whole dose curve.
What was measured:
[1] = Primary qHTS for inhibitors of SARS-S pseudo-typed particle cell entry (AID 1479145); note: nearly all actives have a fitted effect of over 45% in size
[2] = Primary qHTS for Huh7 cytotoxicity: counterscreen for inhibitors of MERS-S pseudotyped particle cell entry (AID 1479147)
[3] = Primary qHTS for inhibitors of MERS-S pseudo-typed particle cell entry (AID 1479149); note: nearly all actives have a fitted effect of over 60% in size
[4] = Primary qHTS for Vero E6 cytotoxicity: counterscreen for inhibitors of SARS-S pseudo-typed particle cell entry (AID 1479150)
% is set by controls: 0 for no effect and ±100 for the full control effect.

CC(=O)Nc1ccccc1
inactive: Potency [1] | Potency [2] | Potency [3] | Potency [4]

CCn1nc(C(=O)O)c(=O)c2cc3c(cc21)OCO3
inactive: Potency [1] | Potency [2] | Potency [3] | Potency [4]

CN1C(=O)OC(C)(C)C1=O
inactive: Potency [1] | Potency [2] | Potency [3] | Potency [4]

CS(=O)(=O)c1ccc([C@@H](O)[C@@H](CF)NC(=O)C(Cl)Cl)cc1
inactive: Potency [1] | Potency [2] | Potency [3] | Potency [4]

NS(=O)(=O)c1ccc(Cl)c(S(N)(=O)=O)c1
inactive: Potency [1] | Potency [2] | Potency [3] | Potency [4]

CCCc1nn(C)c2c(=O)[nH]c(-c3cc(S(=O)(=O)N4CCN(C)CC4)ccc3OCC)nc12
inactive: Potency [1] | Potency [2] | Potency [3] | Potency [4]

Cc1cc(C)nc(NS(=O)(=O)c2ccc(N)cc2)n1
inactive: Potency [1] | Potency [2] | Potency [3] | Potency [4]

O=C(O)CNC(=O)c1ccccc1
inactive: Potency [1] | Potency [2] | Potency [3] | Potency [4]

O=C(O)Cc1cccc2ccccc12
inactive: Potency [1] | Potency [2] | Potency [3] | Potency [4]

CCCCC(=O)OCC(=O)[C@H]1[C@H](C)C[C@H]2[C@@H]3C[C@H](F)C4=CC(=O)C=C[C@]4(C)[C@@]3(F)[C@@H](O)C[C@@]21C
inactive: Potency [1] | Potency [2] | Potency [3] | Potency [4]

O=C(CS(=O)Cc1ccco1)NC/C=C\COc1cc(CN2CCCCC2)ccn1 (stereo not drawn)
inactive: Potency [1] | Potency [2] | Potency [3] | Potency [4]

O=C1c2c(O)cccc2Cc2cccc(O)c21
inactive: Potency [1] | Potency [2] | Potency [3] | Potency [4]

NS(=O)(=O)c1cc(C(=O)O)cc(N2CCCC2)c1Oc1ccccc1
inactive: Potency [1] | Potency [2] | Potency [3] | Potency [4]

NC(N)=NCCN1CCCCCCC1
inactive: outcome [1] inactive [at 0.573 µM] | outcome [2] inactive [at 0.573 µM] | outcome [3] inactive [at 0.573 µM] | activity change, negative = cytotoxicity [4] 3.58% [at 0.573 µM]

C[C@]12CCC(=O)C=C1CC[C@H]1[C@@H]3CC[C@](O)(C(=O)CO)[C@@]3(C)C[C@H](O)[C@@]12F
inactive: Potency [1] | Potency [2] | Potency [3] | Potency [4]

Cc1ncc(CO)c(CO)c1O
inactive: Potency [1] | Potency [2] | Potency [3] | Potency [4]

C[C@]12C=CC(=O)C=C1[C@@H](F)C[C@@H]1[C@@H]2[C@@H](O)C[C@@]2(C)[C@H]1CC[C@]2(O)C(=O)CO
inactive: Potency [1] | Potency [2] | Potency [3] | Potency [4]

From PubChem BioAssay (NCATS)
